In PubChem BioAssay (NCATS):
Records with an inconclusive call do not appear. Values without a mark were called inactive. The source made the active and inactive calls. Calls come from the whole dose curve; as a rule, active = well fitted curve in either direction with a large enough effect (not every such curve was filed as active); inconclusive = small, poorly fitted or top-dose-only effect, or another doubt; inactive = flat fitted curve, though single readings scatter.

Experiment: NFAT Signaling Pathway (AID 444)
Conditions: Jurkat NFAT-bla M1, carbachol, beta-lactamase ratio, 5 h; at 7.69 µM (top of the series) unless noted
Source text: NCGC Assay Overview: The nuclear factor of activated T cells (NFAT) family of transcription factors has been found primarily in most immune system cells and some other non-immune cells. NFAT plays the immunomodulatory role, primarily in T-cell activation and differentiation. NFAT target genes are also involved in the regulation of apoptosis and differentiation in non-immune cell types. The NFAT sequence was engineered to the upstream of the ?-lactamase reporter gene and transfected into Jurkat cells with co-transfection of muscarinic receptor1 [provided by Invitrogen Corp]. When an extracellular stimulus, such as carbachol, binds to the GPCR M1 receptor, it stimulates a signaling cascade that activates NFAT response element and ?-lactamase expression by phosphorylating the NFAT binding protein. This cell based ?-lactamase reporter gene assay can accurately monitor any changes occurring along the NFAT pathway, and can be used for screening small molecule inhibitor or activator upon activation by carbachol EC50 concentration. A small molecular library were screened in a titration series resulting in AC50s (can be either IC50s or EC50s).
NCGC Assay Protocol Summary: The cells were prepared in RPMI 1640 medium containing 0.1% dialyzed FBS and 25 mM HEPES at 1.6 x 10^6cell/ml. The assay was performed in 1536-well plate format as follows: 5 ul of cell preparation 23 nl of compounds 1ul of carbachol (final concentration 1 uM) Briefly centrifuge the plates and incubate at 37 °C for 5 hours 1 ul of CCF4 dye mixture Incubate the plates at RT for 1 hour Read the plate in EnVision plate reader (Ex= 405nm, and Em1=460nm and Em2=530nm). The %Activity was determined from the ratio of 460nm/530nm. Data normalization and AC50 calculations were accomplished using GeneData software.
% is set by controls: 0 for no effect and ±100 for the full control effect.

SMILES | activity change, negative = inhibition
CCNc1ncc2ncc(=O)n(Cc3cccc(OC)c3)c2n1 | 8.9%
COc1ccc2[nH]cc(CCNc3ncncc3-c3ccccc3C)c2c1 | 7.13%
COCCn1c(=O)c(-c2cccc(C#N)c2)nc2cnc(OCc3ccccc3)nc21 | -5.35%
CN(Cc1ccco1)c1nc(-c2cccnc2)nc2ccccc12 | -25.8%
CN1CCN(c2ncc3nc(-c4ccccc4)c(=O)n(Cc4cccs4)c3n2)CC1 | -9.53%
COc1ccccc1CNc1nc(-c2ccc(C(=O)N(C)C)cc2)nc2ccccc12 | -1.92%
COc1ccccc1CNc1nc(-c2cccc(NS(C)(=O)=O)c2)nc2ccccc12 | -21%
COc1ccccc1CNc1ccnc(-c2cccnc2)n1 | -4.87%
COc1cccc(Nc2ncc3nc(-c4cccs4)c(=O)n(C[C@H]4CCCO4)c3n2)c1 | -15.5%
N#CCCn1c(=O)c(-c2ccc(Cl)cc2)nc2cnc(N3CCOCC3)nc21 | 5.23%
COc1cccc(-c2cncnc2NCc2ccccc2OC)c1 | 6.93%
COc1ccccc1-c1ccc2ncnc(N3CCNCC3)c2c1 | 5.04%
COc1ccc2[nH]cc(CCNc3ncncc3-c3ccccc3OC)c2c1 | -9.5%
CN1CC[C@H](CN2c3ccccc3Sc3ccccc32)C1 | -75.3% (active)
CC(=O)N1CCC2(CCCN(c3ccc(-c4ccccc4)cc3)C2)CC1 | -24.3%
COc1ccc(-n2c(=O)c(-c3cccs3)nc3cnc(N4CCN(C)CC4)nc32)cc1 | 4.91%
COc1ccc2[nH]cc(CCNc3ncncc3-c3cccc(C#N)c3)c2c1 | -10.2%
O=c1c(-c2cccc(F)c2)nc2cncnc2n1Cc1ccc(F)cc1 | -4.79%
COCCNc1ncnc2ccc(-c3ccccc3OC)cc12 | 2.23%
COc1ccc2[nH]cc(CCNc3ncncc3-c3ccccc3Cl)c2c1 | -11.6%

SMILES | activity change, negative = inhibition
COc1ccc(Oc2ncc3nc(-c4cccc(C#N)c4)c(=O)n(CCC#N)c3n2)cc1 | 14.2%
CN(C)c1ncc2nc(CCc3ccccc3)c(=O)n(-c3ccccc3)c2n1 | 12.7%
CN1CCN(c2ncc3nc(-c4cn(C)c5ccccc45)c(=O)n(CCC#N)c3n2)CC1 | 23.5%
COc1ccccc1CNc1ncncc1-c1ccccc1C(F)(F)F | -21.7%
COC(=O)c1cc(Br)c(=O)n(CCc2ccc(F)cc2)c1 | -12.1% [at 17.2 µM]
c1ccc(NN(Cc2cnccn2)c2ccccc2)cc1 | -17.6%
COc1ccc2[nH]cc(CCNc3ncncc3-c3ccccc3C(F)(F)F)c2c1 | -3.73%
COc1ccccc1-c1ccc2ncnc(N3CCOCC3)c2c1 | 18.9%
CN(C)c1ncc2nc(CCc3ccccc3)c(=O)n(CCC#N)c2n1 | -3.25%
Cc1nc2cnc(N3CCN(C)CC3)nc2n(CCc2ccccc2)c1=O | -16.9%
COc1ccccc1CNc1ncncc1-c1ccccc1Cl | -21.7%
COCCn1c(=O)c(-c2ccc(F)cc2)nc2cnc(Oc3ccccc3)nc21 | 9.44%
c1cncc(CNc2nc(-c3cccnc3)nc3ccccc23)c1 | -15.2%
COCCn1c(=O)c(CCc2ccccc2)nc2cncnc21 | 9.83%
Cn1c(=O)c(-c2ccc(Cl)cc2)nc2cncnc21 | -0.619%
COCCn1c(=O)c(CCc2ccccc2)nc2cnc(OCc3ccccc3)nc21 | 4.34%
COc1cccc(-c2ccc3ncnc(NCc4ccc(OC)cc4OC)c3c2)c1 | -18.9%
COc1ccccc1CNc1ncncc1-c1ccc2c(c1)OCO2 | -11.1%
Cn1c(=O)c(-c2ccccc2)nc2cnc(N3CCOCC3)nc21 | 3.19%
c1ccc(Nc2nc(-c3cccnc3)nc3ccccc23)cc1 | 17%
